Drawing on PubChem BioAssay (EPA / NIEHS), this text covers outcome and AC50 for 27 compounds.

SMILES strings stand for the structures. Activity calls are given as the source filed them. How the source made its calls: active means hit-call score of the fitted dose curve at least 0.9, where 1 is the maximum; inactive means score below 0.9.

Read-out in this test: Interleukin 6 Receptor (IL6R), IL6R (gene 3570)
As to the kind of experiment: LTEA_HepaRG_IL6R: Life Technologies and Expression Analysis (LTEA) Assay for Interleukin 6 Receptor (IL6R) using HepaRG (AID 2283510).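 On AC50: differentiated human HepaRG liver cells in serum-free induction medium; TaqMan qRT-PCR signal normalized to ACTB GAPDH and POLR2A housekeeping genes.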 The conditions noted are these: mRNA level, 48 h; actives raise or lower the signal. Put shortly: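 Readout is IL6R transcript level by TaqMan qRT-PCR, normalized to three housekeeping genes and fitted bidirectionally against 0.5% DMSO controls. Human HepaRG cells received chemicals for 48 h in serum-free induction medium, highest concentration 100 uM.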
For the compound `O=C(Nc1ccccc1)c1ccccc1I`, the result was inactive.

Take `OCCOCCO`: the result was inactive.

With `Nc1ccc(Cl)cc1N`, the AC50 is 34.2 µM (active).

As for `Cc1ccc(N)cc1`, the compound was classed as inactive.

Turning to `N#CC(Br)Br`, the result was inactive.

In the case of `Nc1ccc(Oc2ccc(N)cc2)cc1`, the call was inactive.

As to `[O-][Cl+]O`, the compound was called inactive.

Consider `CCCCCCCCOC(=O)c1ccc(C(=O)OCCCCCCCC)c(C(=O)OCCCCCCCC)c1`, for which the outcome was inactive.

For the compound `COc1cc(C=O)cc2c1[C@H](COC(N)=O)[C@]1(OC(C)=O)ON2C[C@H]2[C@@H]1N2C(C)=O`, the AC50 is 24.7 µM (active).

For the compound `CCCCC(CC)COC(=O)c1ccc(C(=O)OCC(CC)CCCC)c(C(=O)OCC(CC)CCCC)c1` (configuration not stated), the result was inactive.

As for `Cn1cc(-c2ccccc2)c(=O)c(-c2cccc(C(F)(F)F)c2)c1`, the result was inactive.

Regarding `CN(C)c1ccccc1`, the outcome was inactive.

For the compound `CCC(C)c1ccc(O)cc1` (configuration not stated), the result was inactive.

Regarding `N#CC(Br)(Br)C(N)=O`, the compound was classed as inactive.

For the compound `C1=Cc2cccc3cccc1c23`, the outcome was inactive.

With `CO[C@@H]1[C@H](OC(=O)NC(=O)CCl)CC[C@]2(CO2)[C@H]1[C@@]1(C)O[C@@H]1CC=C(C)C`, the compound was called inactive.

Turning to `CC(C)(C)OOC(C)(C)CCC(C)(C)OOC(C)(C)C`, the compound was called inactive.

Take `Cc1cccc(N)c1N`: the call was inactive.

On to `O=C(Oc1ccc(Br)cc1)N1CCN2CCC1CC2`, for which the compound was called inactive.

On to `O=P(OCCCl)(OCCCl)OCCCl`, for which the compound was called inactive.

In the case of `CNC(=O)Oc1cccc2c1OC(C)(C)C2`, the call was inactive.

Take `ClC1=C(Cl)C2(Cl)C3C(Cl)C=CC3C1(Cl)C2(Cl)Cl` (configuration not stated): the result was inactive.

As for `[Cl-].[Cl-].[Hg+2]`, the outcome was inactive.

Regarding `O=Cc1ccco1`, the outcome was inactive.

Take `Cc1ccc(N)c(N)c1`: the result was inactive.

In the case of `COP(=S)(OC)SCN1C(=O)c2ccccc2C1=O`, the call was inactive.

Consider `CC(C)COC(=O)c1ccccc1C(=O)OCC(C)C`, for which the call was inactive.
